The record followed here is PubChem BioAssay.

The structures appear in SMILES notation. Active and inactive are the calls of the source.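 Rule for the calls, unless noted: active = NADPH fluorescence slope more negative than the mean of all samples by about 3 SD, 99.7% confidence; inactive = the rest.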

Test [1] in a line: inhibitors of TNFa-induced NFkB p65 translocation, primary screen, imaging, HUVEC, MLSMR starter and 10KST1 sets (AID 438;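 active = inhibition above 20% together with a positive visual image hit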;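 note: compound added about 3h40 before a 20 min TNFalpha stimulation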;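 for inhibition: signal is the nuclear over cytoplasmic p65 intensity ratio per well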). As to conditions: HUVEC TNFa-induced p65 nuclear translocation; cell count: measured here: nuclei count (cytotoxicity indicator), at 2.08 µM; inhibition: at 2 µM, stronger effect = higher value, 0% TNFa-plus-vehicle, 100% no-TNFa wells.
Test [2] is described as follows: reduction of polyQ htt aggregates in cells – imaging, exon1htt(103Q)mCFP cells, high-content imaging, primary screen (AID 483;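 active = visual image review flags a hit and inhibition of aggregation exceeds 20%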;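 note: compound exposure lasted 3 days before fixation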;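 for nuclei count: percent of the per-plate median nuclei count of sample wells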). As to conditions: exon1htt(103Q)mCFP cell line, aggregate imaging, at 2 µM; inhibition of aggregation: stronger effect = higher value; nuclei count: measured here: cell count, toxicity.
A short description of test [3]: endothelial E-selectin expression blockers – imaging, HUVEC, immunofluorescence, MLSMR starter and 10KST1 sets, primary screen (AID 487;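 active = visually confirmed hit in the image check and inhibition above 20%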;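 for inhibition: signal is fraction of cell area covered by stained E-selectin grains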;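 for nuclei count: 100% = median nuclei count of all wells on the same plate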). As to conditions: HUVEC TNFalpha-induced E-selectin immunofluorescence imaging, at 2 µM; inhibition: stronger effect = higher value; nuclei count: measured here: cell number, toxicity.
The target in test [4] is Voltage-gated potassium channel subunit beta-2 (Rattus norvegicus) (UniProt P62483). The test is described as follows: inhibitors of rat Kvbeta2 reductase activity – biochemical, NADPH fluorescence, primary screen (AID 622;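 active = fluorescence slope higher than the sample average by over 3 SD, cut at about -0.22 in these data, passing the limit was not always enough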;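 note: slope of raw intensity against log time taken from 70 to 1610 s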). The conditions noted are these: recombinant KvBeta, 4-cyanobenzaldehyde reduction, at 10 µM, stronger effect = higher value.
Test [5] has the same target. Description: enhancers of rat Kvbeta2 NADPH turnover – biochemical, NADPH fluorescence, primary screen (AID 623).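 Note: fluorescence intensity change per second fitted from 20 to 320 s.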 The conditions noted are these: Recombinant KvBeta, NADPH fluorescence decrease slope, 10 min; at 10 µM; stronger effect = lower value.
Test [6] concerns the target Alpha-2C adrenergic receptor (Homo sapiens) (UniProt P18825). The test is described as follows: compounds altering alpha2C-coupled GIRK flux – cell-based, HEK293 alpha2C/GIRK1/2, thallium flux, primary screen (AID 624;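 active = fluorescence slope after compound addition differing from the mean of all screened samples at 99.7% confidence, in either direction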;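 note: slope of fluorescence ratio to pre-addition baseline per second over 15 to 24 s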). The conditions noted are these: thallium flux BTC fluorescence, at 10 µM, actives lie on both sides.
Test [7] in a line: blockers of RIG-like receptor reporter activation – cell-based, Sendai virus stimulus, luciferase, 10K MLSCN set, TLR/RLR signaling modifier project, primary screen (AID 602276;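 active = inhibition at or above 50% at 10 µM; inactive = inhibition below 50%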;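 note: firefly luciferase from ISG56 promoter only with Renilla not read in this screen; 0% = Sendai virus plus DMSO and 100% = medium plus DMSO without virus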). As to conditions: HEK293 RL24 IRF3 luciferase reporter, at 10 µM, stronger effect = higher value. On the technique in general: A reporter such as luciferase makes a cellular process visible.
Test [8] is described as follows: TLR3 IRF3 reporter activation blockers – cell-based, poly I:C stimulus, luciferase, 10K MLSCN set, primary screen (AID 602277;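 active = inhibition of the reporter signal at or above 50%; inactive = inhibition below 50%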). The conditions noted are these: HEK293-TLR3 RL24 IRF3 luciferase reporter, at 10 µM, stronger effect = higher value.

Chain of Voltage-gated potassium channel subunit beta-2 (Rattus norvegicus) (P62483 whole entry, looked up): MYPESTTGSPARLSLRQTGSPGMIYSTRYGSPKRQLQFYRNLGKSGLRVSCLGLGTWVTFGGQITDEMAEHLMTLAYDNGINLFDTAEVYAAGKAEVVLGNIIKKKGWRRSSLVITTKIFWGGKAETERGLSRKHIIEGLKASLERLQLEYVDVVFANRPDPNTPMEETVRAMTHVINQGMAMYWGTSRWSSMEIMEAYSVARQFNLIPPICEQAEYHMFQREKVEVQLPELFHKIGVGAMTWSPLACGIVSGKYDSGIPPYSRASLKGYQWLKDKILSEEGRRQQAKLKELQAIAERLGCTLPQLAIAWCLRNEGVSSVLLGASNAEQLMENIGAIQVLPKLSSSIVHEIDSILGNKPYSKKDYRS
Chain of Alpha-2C adrenergic receptor (Homo sapiens) (P18825 whole entry, looked up): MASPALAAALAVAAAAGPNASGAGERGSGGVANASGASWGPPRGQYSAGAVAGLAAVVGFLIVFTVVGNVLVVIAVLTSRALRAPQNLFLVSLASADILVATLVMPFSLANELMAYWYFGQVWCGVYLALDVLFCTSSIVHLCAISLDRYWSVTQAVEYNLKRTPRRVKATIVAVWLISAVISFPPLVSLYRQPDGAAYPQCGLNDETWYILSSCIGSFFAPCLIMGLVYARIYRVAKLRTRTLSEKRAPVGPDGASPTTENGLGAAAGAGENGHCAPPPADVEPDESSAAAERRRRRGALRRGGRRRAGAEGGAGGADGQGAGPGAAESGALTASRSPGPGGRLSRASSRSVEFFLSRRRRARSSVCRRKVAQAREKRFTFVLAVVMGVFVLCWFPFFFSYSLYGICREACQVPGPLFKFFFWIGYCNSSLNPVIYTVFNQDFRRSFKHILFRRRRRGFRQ

With `Cc1cc(C)n2nc(SCc3nc4ccccc4[nH]3)nc2n1`, the cell count in test [1] is 789. The inhibition in test [1] is -6.3% (inactive); in test [3], -21.3% (inactive); in test [7], -26.2% (inactive); in test [8] it was -34.6% (inactive). In test [2], the inhibition of aggregation was -29.8% (inactive). Further, the nuclei count in test [2] was 103%; in test [3] it was 117%. In test [4], the fluorescence slope was -0.568 (inactive). Also, the NADPH fluorescence slope in test [5] is 8.8e-06 (inactive). In addition, in test [6], the slope is 0.00609 (inactive).

For `O=C(CSc1nnnn1C1CCCC1)NCc1ccc2c(c1)OCO2`, the cell count in test [1] was found to be 816. Further, the inhibition is -13.2% (inactive) in test [1], -15.5% (inactive) in test [3], 1% (inactive) in test [7] and 22.3% (inactive) in test [8]. For the same compound, the inhibition of aggregation in test [2] was 3% (inactive). Besides, the values for the nuclei count in test [2] and in test [3] were 87.9% and 138%, respectively. For the same compound, the fluorescence slope in test [4] is -0.475 (inactive). For the same compound, the NADPH fluorescence slope in test [5] is -4.8e-05 (inactive). In addition, in test [6], the slope was 0.00594 (inactive).

`Cc1ccc(S(=O)(=O)C2(C(=O)NC3CCCC3)CC2)cc1`: the cell count in test [1] came out at 463. For the same compound, the inhibition was -4.2% (inactive) in test [1], -58.4% (inactive) in test [3], 13.7% (inactive) in test [7] and 36.5% (inactive) in test [8]. Further, in test [2], the inhibition of aggregation was -10.8% (inactive). Further, the nuclei count in test [2] came out at 110%; in test [3], 115%. In addition, the fluorescence slope in test [4] is -0.602 (inactive). Moreover, in test [5], the NADPH fluorescence slope was 1.6e-05 (inactive). Also, in test [6], the slope was 0.00643 (inactive).

Take `O=C(O)C1CC=CCC1C(=O)Nc1cccc(F)c1` (centres undefined): the cell count in test [1] worked out at 446. Also, the inhibition in test [1] was 5.9% (inactive); in test [3] it was 0.8% (inactive); in test [7], 10.2% (inactive); in test [8], 31.8% (inactive). The inhibition of aggregation in test [2] was -9.5% (inactive). For the same compound, the results for the nuclei count in test [2] and in test [3] were 112% and 116%, respectively. Further, the fluorescence slope in test [4] was -0.432 (inactive). In addition, the NADPH fluorescence slope in test [5] is -2.5e-05 (inactive). Moreover, the slope in test [6] was 0.00329 (inactive).

Turning to `CCOc1ccccc1NC(=O)C1CCCN(S(=O)(=O)c2cccc3cccnc23)C1` (centres undefined), the cell count in test [1] came out at 717. The inhibition in test [1] was 0% (inactive); in test [3] it was -55.7% (inactive); in test [7] it was 19.8% (inactive); in test [8], 43.4% (inactive). Moreover, the inhibition of aggregation in test [2] is 14.7% (inactive). Also, the nuclei count was 124% in test [2] and 101% in test [3]. Also, the fluorescence slope in test [4] was -0.55 (inactive). Moreover, the NADPH fluorescence slope in test [5] was -3.3e-05 (inactive). In test [6], the slope was 0.00547 (inactive).

Take `CN(C)c1cccc(NC(=O)CCc2ccccc2)c1`: in test [1], the cell count is 503. For the same compound, the inhibition in test [1] was -5.1% (inactive); in test [3] it was -7.2% (inactive); in test [7], -9.67% (inactive); in test [8], -5.4% (inactive). In addition, the inhibition of aggregation in test [2] was -5.3% (inactive). The figures for the nuclei count in test [2] and in test [3] were 106% and 95.9%, respectively. Also, the fluorescence slope in test [4] is -0.594 (inactive). Besides, the NADPH fluorescence slope in test [5] was 9.8e-06 (inactive). For the same compound, in test [6], the slope is 0.00703 (inactive).

Take `Cc1ccc(S(=O)(=O)NCCNC(=O)C2CCCNC2=O)cc1` (centres undefined): the cell count in test [1] turned out to be 440. For the same compound, the inhibition in test [1] was -0.4% (inactive); in test [3] it was -14.7% (inactive); in test [7], 16.4% (inactive); in test [8] it was 12.2% (inactive). For the same compound, the inhibition of aggregation in test [2] is -9.8% (inactive). For the same compound, the values for the nuclei count in test [2] and in test [3] were 97.5% and 121%, respectively. For the same compound, in test [4], the fluorescence slope was -0.584 (inactive). Moreover, the NADPH fluorescence slope in test [5] was -7e-05 (inactive). Also, the slope in test [6] was 0.00341 (inactive).

For the compound `CN(C)S(=O)(=O)N1CCN(c2cccc(Cl)c2)CC1`, the cell count in test [1] amounted to 411. In addition, the inhibition was -0.2% (inactive) in test [1], -14.6% (inactive) in test [3], 10.3% (inactive) in test [7] and 20.7% (inactive) in test [8]. The inhibition of aggregation in test [2] is 16.9% (inactive). Further, the values for the nuclei count in test [2] and in test [3] were 87.3% and 99.2%, respectively. In test [4], the fluorescence slope was -0.514 (inactive). Also, the NADPH fluorescence slope in test [5] was 7.3e-06 (inactive). For the same compound, the slope in test [6] was 0.00363 (inactive).

For the compound `COCCOC(=O)C1=C(C)OC(N)=C(C#N)C1c1ccc2c(c1)OCO2` (centres undefined), the cell count in test [1] stood at 468. Besides, the inhibition in test [1] is -0.5% (inactive); in test [3] it was -87.8% (inactive); in test [7], 5.43% (inactive); in test [8], 23.2% (inactive). For the same compound, in test [2], the inhibition of aggregation was 12.6% (inactive). Besides, the nuclei count in test [2] is 104%; in test [3], 110%. For the same compound, in test [4], the fluorescence slope is -0.44 (inactive). Moreover, in test [5], the NADPH fluorescence slope was -3.9e-05 (inactive). Moreover, in test [6], the slope is 0.00523 (inactive).

On to `NC(=O)C1CCN(c2nc(-c3ccccc3)nc3ccccc23)CC1`, for which, in test [1], the cell count is 554. Further, the inhibition in test [1] was -15.4% (inactive); in test [3], 49.5% (inactive); in test [7], 10% (inactive); in test [8], 8.01% (inactive). In test [2], the inhibition of aggregation was 2% (inactive). The nuclei count in test [2] worked out at 116%; in test [3], 92.8%. Also, the fluorescence slope in test [4] is -0.46 (inactive). In test [5], the NADPH fluorescence slope was -6.1e-05 (inactive). Also, the slope in test [6] is 0.00467 (inactive).

Consider `COc1ccc(-c2nc(SC)n(S(=O)(=O)c3ccccc3)n2)cc1`, for which the cell count in test [1] is 683. Also, the inhibition in test [1] is -1.9% (inactive); in test [3], -122% (inactive); in test [7] it was -26% (inactive); in test [8] it was -119% (inactive). The inhibition of aggregation in test [2] is 7.6% (inactive). For the same compound, the nuclei count in test [2] was determined as 99.4%; in test [3], 109%. The fluorescence slope in test [4] is -0.476 (inactive). For the same compound, in test [5], the NADPH fluorescence slope was 9.5e-05 (inactive). Further, the slope in test [6] was 0.00851 (inactive).

With `CCC(=O)N1CCN(CCN=CC2=C(O)CC(C)(C)CC2=O)CC1`, the cell count in test [1] was determined as 476. Moreover, the inhibition was 4% (inactive) in test [1], 5.8% (inactive) in test [3], 8.29% (inactive) in test [7] and 11.4% (inactive) in test [8]. Also, the inhibition of aggregation in test [2] is 1.1% (inactive). Also, the results for the nuclei count in test [2] and in test [3] were 105% and 111%, respectively. In addition, the fluorescence slope in test [4] was -0.518 (inactive). Also, in test [5], the NADPH fluorescence slope was -2.4e-05 (inactive). Moreover, the slope in test [6] is 0.00473 (inactive).

`CCCCOC(=O)C1=C(C)Nc2ncnn2C1c1cccc(OC)c1OC` (centres undefined): in test [1], the cell count is 655. The inhibition in test [1] is 12.8% (inactive); in test [3] it was -71.2% (inactive); in test [7], 12.8% (inactive); in test [8] it was 9.22% (inactive). Also, the inhibition of aggregation in test [2] is -20.9% (inactive). For the same compound, the nuclei count in test [2] was determined as 113%; in test [3], 111%. The fluorescence slope in test [4] was -0.403 (inactive). In addition, the NADPH fluorescence slope in test [5] was -4e-05 (inactive). Besides, the slope in test [6] is 0.00417 (inactive).

In the case of `CCCNC(=O)C1CCN(S(=O)(=O)c2ccc3nc4c(c(C(=O)O)c3c2)CCCCC4)CC1`, the cell count in test [1] was determined as 637. Besides, the inhibition was 1.3% (inactive) in test [1], -26.6% (inactive) in test [3], 8.11% (inactive) in test [7] and 12.8% (inactive) in test [8]. For the same compound, in test [2], the inhibition of aggregation is -1.8% (inactive). The nuclei count came to 119% in test [2] and 118% in test [3]. Moreover, the fluorescence slope in test [4] was -0.531 (inactive). In test [5], the NADPH fluorescence slope was 2e-05 (inactive). Further, the slope in test [6] is 0.00704 (inactive).

A word on the inhibition: it is the drop in the measured response relative to a control, in per cent.
